Among the test systems are HCT-15 colon; HT29 colon; SNB-75 CNS; SNB-19 CNS; PC-3 prostate; SK-MEL-5 melanoma; UACC-62 melanoma; LOX IMVI melanoma; SK-MEL-28 melanoma; SK-MEL-2 melanoma; EKVX NSCLC; SN12C renal; UO-31 renal; TK-10 renal; ACHN renal; CAKI-1 renal; A498 renal; MOLT-4 leukemia; CCRF-CEM leukemia; U251 CNS.
Experiment in all cases: NCI-60 one-dose screen, 48 h (100 = growth as untreated, 0 = no growth, -100 = all killed)
What all share (conditions): 10 µM unless noted

Several values for one entry are separate records, joined by “and”; a condition that tells them apart may be missing. Identical values can stand only once. This is part of a sample that, as a whole, favours compounds with a hit. Of some 83,000 tested, about 20% had one in any assay.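 A percent growth of 40 corresponds to 60% growth inhibition; 0 means no net growth; -100 means all cells died. Active threshold: below 10.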 Unmarked numbers belong to inactive results. Activity calls are given as the source filed them.

`COc1cc2nc3cc([N+](=O)[O-])ccc3c(NCCNCC(C)(C)O)c2cc1OC`: the growth with HCT-15 colon was 17%; with HT29 colon, -11.7% (active); with SNB-75 CNS it was -55.7% (active); in the test with SNB-19 CNS it was -10.5% (active); in the test on PC-3 prostate, -35.6% (active); with SK-MEL-5 melanoma, -71.3% (active). The growth was -48.6% (active) in the test with UACC-62 melanoma; -40.9% (active) in the test with LOX IMVI melanoma; -25.7% (active) in the test with SK-MEL-28 melanoma; -45.5% (active) in the test on SK-MEL-2 melanoma; 7.08% (active) in the test with EKVX NSCLC; -17.1% (active) in the test with SN12C renal. Further, the growth in the test with UO-31 renal is 27.7%; with TK-10 renal it was 9.89% (active); with ACHN renal, 6.39% (active); in the test with CAKI-1 renal, 16.1%; with A498 renal it was -48.8% (active); in the test with MOLT-4 leukemia, 5.85% (active).

As to `COc1cc(F)c(/C=C/c2cc(/C=C/c3cc(OC)c(OC)cc3F)n(-c3cc(F)cc(F)c3)n2)cc1OC`, the growth in the test on HCT-15 colon is 11.5%; with HT29 colon it was 22.9%; with SNB-75 CNS, 105%; with SNB-19 CNS, 56.7%; with PC-3 prostate, 10.4%; in the test with SK-MEL-5 melanoma, 23.6%. In addition, the growth with UACC-62 melanoma is 26.8%; in the test on LOX IMVI melanoma it was 18.6%; with SK-MEL-28 melanoma it was -28.1% (active); in the test with SK-MEL-2 melanoma, 59.5%; in the test with EKVX NSCLC, 57.7%; in the test with SN12C renal, 72.5%. The growth in the test on UO-31 renal was 85.4%; with TK-10 renal, 68.9%; with ACHN renal it was 117%; in the test on CAKI-1 renal it was 98.5%; with CCRF-CEM leukemia, 51.9%; in the test with MOLT-4 leukemia, 71.5%.

For `COCCn1cc(-c2nc(-c3cn(CCOC)c4ncccc34)cs2)c2ccccc21`, the growth with HCT-15 colon is 18.1%; in the test on HT29 colon it was 89.5%; in the test on SNB-75 CNS it was 64.6%; in the test with SNB-19 CNS, 71.1%; in the test with PC-3 prostate, 73.1%; in the test on SK-MEL-5 melanoma, 7.97% (active). For the same compound, the growth with UACC-62 melanoma is 87.1%; in the test with LOX IMVI melanoma it was 86.1%; in the test with SK-MEL-28 melanoma it was 105%; in the test with SK-MEL-2 melanoma, 59.9%; with EKVX NSCLC, 27.9%; in the test with SN12C renal, 107%. The growth in the test on UO-31 renal is 98.6%; in the test with TK-10 renal, 33.3%; in the test with ACHN renal, 91.6%; in the test on CAKI-1 renal it was 94.6%; in the test with A498 renal, 123%; in the test with CCRF-CEM leukemia it was 128%. Besides, the growth in the test on MOLT-4 leukemia was 122%.

For the compound `COc1ccc(/C=C2\COc3ccc(O)c(O)c3C2=O)c(OC)c1OC`, the growth with HCT-15 colon was 1.33% (active); with HT29 colon, 44.7%; with SNB-75 CNS it was 37.9%; in the test with SNB-19 CNS it was 28.2%; in the test with U251 CNS, 14.4%; with SK-MEL-5 melanoma, 35.5%. Moreover, the growth is -56.9% (active) in the test on UACC-62 melanoma; 0.166% (active) in the test with LOX IMVI melanoma; 58% in the test with SK-MEL-28 melanoma; 65.7% in the test on EKVX NSCLC; 0.808% (active) in the test on SN12C renal; -5.7% (active) in the test on UO-31 renal. The growth in the test with TK-10 renal is 45.1%; in the test on ACHN renal it was 12.5%; in the test with CAKI-1 renal, 39%; with CCRF-CEM leukemia, 3.07% (active); with MOLT-4 leukemia it was 1.41% (active).

In the case of `CCN(CC)CCOc1ccccc1C`, the growth was 107% in the test on HCT-15 colon; 101% in the test with HT29 colon; 98.6% in the test on SNB-75 CNS; 104% in the test with SNB-19 CNS; 97.3% in the test on PC-3 prostate; 102% in the test on SK-MEL-5 melanoma. In addition, the growth in the test on UACC-62 melanoma is 101%; with LOX IMVI melanoma, 104%; in the test on SK-MEL-28 melanoma, 98.3%; in the test with SK-MEL-2 melanoma, 101%; with EKVX NSCLC it was 112%; in the test with SN12C renal, 98.7%. For the same compound, the growth in the test with UO-31 renal was 95%; in the test on TK-10 renal, 107%; in the test with ACHN renal, 101%; in the test on CAKI-1 renal, 102%; with A498 renal it was 106%; in the test with CCRF-CEM leukemia it was 102%. The growth in the test with MOLT-4 leukemia is 103%.

`CCCCCCCCCCCCCCCCCCOc1cccc(CC(=O)OCC[N+](CC)(CC)CC)c1`: the growth in the test with HCT-15 colon was 81.3%; in the test on HT29 colon, 64.5%; with SNB-75 CNS it was 61.9%; in the test on SNB-19 CNS, 38.3%; in the test on PC-3 prostate, 55.4%; with SK-MEL-5 melanoma it was 29.8%. In addition, the growth with UACC-62 melanoma was 63%; with LOX IMVI melanoma it was 56.5%; in the test with SK-MEL-28 melanoma it was 92.8%; with SK-MEL-2 melanoma, 84%; in the test on EKVX NSCLC, 77.7%; in the test with SN12C renal it was 42.8%. Besides, the growth with UO-31 renal was 86.4%; with TK-10 renal, 67.5%; with ACHN renal, 90%; with CAKI-1 renal, 62.7%; with A498 renal, 89.3%; in the test on CCRF-CEM leukemia it was 32.5%. Further, the growth in the test on MOLT-4 leukemia is 72%.

Turning to `COc1ccc(/C=N/C2=C(C#N)C(c3ccccc3)c3c(ccc4ccccc34)O2)cc1` (stereo unspecified), the growth is 22.5% in the test with HCT-15 colon; 5.31% (active) in the test on HT29 colon; -39.4% (active) in the test on SNB-75 CNS; 22.9% in the test on SNB-19 CNS; 23.3% in the test on PC-3 prostate; 20.8% in the test with SK-MEL-5 melanoma. Besides, the growth in the test on UACC-62 melanoma was 37.3%; in the test with LOX IMVI melanoma, 28.5%; in the test with SK-MEL-28 melanoma, 64.7%; in the test with SK-MEL-2 melanoma, 49.7%; with EKVX NSCLC, 32.7%; with SN12C renal, 48%. In addition, the growth with UO-31 renal was 37.5%; in the test on TK-10 renal, 64.4%; with ACHN renal it was 35.3%; with CAKI-1 renal, 13.9%; with A498 renal, -6.08% (active); in the test on CCRF-CEM leukemia it was 15.2%. For the same compound, the growth with MOLT-4 leukemia was 27.3%.

With `Cc1c(C(=O)OCCCCOC(=O)c2c(C)n(C)c3scc[n+]23)[n+]2ccsc2n1C`, the growth with HCT-15 colon was 106%; in the test on HT29 colon, 107%; with SNB-75 CNS, 80.5%; with SNB-19 CNS it was 101%; in the test with SK-MEL-5 melanoma, 142%; in the test on UACC-62 melanoma it was 95.7%. Also, the growth in the test on LOX IMVI melanoma was 102%; in the test with SK-MEL-28 melanoma, 104%; in the test with SK-MEL-2 melanoma, 106%; in the test with EKVX NSCLC it was 95.6%; in the test with SN12C renal, 90.8%; with UO-31 renal, 78.9%. For the same compound, the growth in the test on TK-10 renal was 114%; in the test with ACHN renal it was 97.2%; in the test on CAKI-1 renal, 101%; with A498 renal, 156%; with MOLT-4 leukemia, 94.9%.

Turning to `Clc1ccc(/C=N\N2CCCCCC2)cc1`, the growth in the test with HCT-15 colon was 95.7% and 92.9%; in the test with HT29 colon, 101% and 84.9%; in the test with SNB-75 CNS, 100% and 110%; in the test with SNB-19 CNS it was 96.4% and 109%; with PC-3 prostate it was 105%; in the test with SK-MEL-5 melanoma it was 98.2% and 106%. Further, the growth in the test with UACC-62 melanoma is 92.1% and 104%; in the test with LOX IMVI melanoma it was 102%; in the test with SK-MEL-28 melanoma, 104% and 107%; with SK-MEL-2 melanoma, 122% and 106%; with EKVX NSCLC, 88.7% and 90.9%; with SN12C renal, 90.9% and 106%. Also, the growth in the test with UO-31 renal was 88.4%; in the test with TK-10 renal, 105% and 103%; with CAKI-1 renal, 124% and 94.9%; in the test with A498 renal it was 79.6%; with CCRF-CEM leukemia, 101%; in the test on MOLT-4 leukemia it was 109% and 99.4%.

For the compound `CC1(C)C(N)=Nc2cc(OCCCCN3Cc4ccccc4C3)c(OCC3CC3)cc21`, the growth is 36.2% in the test on HCT-15 colon; 27.6% in the test with HT29 colon; 78.9% with SNB-75 CNS; 81.9% in the test with SNB-19 CNS; 98.5% with PC-3 prostate; 57.7% with SK-MEL-5 melanoma. Further, the growth in the test with UACC-62 melanoma was 82.7%; in the test on LOX IMVI melanoma it was 26.4%; in the test on SK-MEL-28 melanoma, 54.4%; in the test with SK-MEL-2 melanoma it was 110%; with EKVX NSCLC it was 78.6%; with SN12C renal, 81.9%. The growth in the test on UO-31 renal was 60.5%; in the test on TK-10 renal, 86.9%; with CAKI-1 renal, 56.3%; with A498 renal, 109%; in the test with CCRF-CEM leukemia it was 99.4%; with MOLT-4 leukemia, 101%.

In the case of `C=C1C(=O)O[C@@H]2[C@H]3[C@H](COC(C)=O)[C@@H](OC(C)=O)C[C@H]3C(=C)[C@@H](O)C[C@@H]12`, the growth in the test on HCT-15 colon is 91.5%; in the test on HT29 colon, 89.6%; in the test with SNB-75 CNS, 74.8%; in the test with SNB-19 CNS, 93.7%; with PC-3 prostate it was 88.9%; in the test with SK-MEL-5 melanoma, 89.2%. In addition, the growth is 85% in the test on UACC-62 melanoma; 93% with LOX IMVI melanoma; 106% in the test with SK-MEL-28 melanoma; 88% with SK-MEL-2 melanoma; 110% with EKVX NSCLC; 92.9% in the test on SN12C renal. Also, the growth in the test with UO-31 renal is 87.9%; in the test with TK-10 renal, 82.4%; with ACHN renal, 85.9%; in the test with CAKI-1 renal it was 87.8%; with A498 renal, 121%; in the test with CCRF-CEM leukemia it was 61.8%. Also, in the test on MOLT-4 leukemia, the growth was 89.8%.

Values taken from PubChem BioAssay (NCI).
